# ATXN2 expr inh – inhibitors of ATXN2 expression. HEK-293 ATXN2-luciferase reporter, luminescence, 24 h. Potency, µM (highest dose often 57 µM), for the others: at the top dose activity change, negative = inhibition, usual class: inhibitors. 360,000 compounds, 0.72% hits. AID 1745845; note: % is set by controls: 0 for no effect and ±100 for the full control effect; nearly all actives have a fitted effect of over 55% in size
#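 qHTS (up to 57 uM final) was run with 24 h compound exposure of reporter cells at 37 °C. Each well was multiplexed: SteadyGlo luminescence measured ATXN2-luciferase expression after a fluorogenic Gly-Phe-AFC viability readout (25 uM final).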
# KB-V1 MDR tox – KB-V1 MDR subline cytotoxicity. KB-V1 MDR cells viability, CellTiter-Glo, 72 h. 400,000 compounds, 3.4% hits. Potency, µM (series often up to 46.1 µM), hits mostly cytotoxic. AID 1347076; note: % is set by controls: 0 for no effect and ±100 for the full control effect; nearly all actives have a fitted effect of over 60% in size
#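 KB-V1 cells (P-gp-expressing MDR subline of KB-3-1) in phenol-red-free DMEM with 10% FBS were exposed to library compounds over a concentration series for 72 h at 37 degrees C. Viability read by CellTiter-Glo luminescence; concentration-effect curves fitted after normalization.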
# S2 tox – cell viability loss in ATXN counter-screen; S2 cells (HEK-293 line with an ATXN2-luciferase reporter) viability, CellTiter-Fluor protease fluorescence, 24 h; AID 651635; 400,000 compounds, 0.49% hits; Potency, µM (titrated, usually from 56.7 µM), hits mostly cytotoxic; note: nearly all actives have a fitted effect of over 40% in size
# HT1080 IDH1KD tx – kills HT-1080 cells with IDH1 knockdown; HT-1080 IDH1 knockdown viability, ATP luminescence, 48 h; Potency, µM (doses to about 46.1 µM), for the others: at the highest dose activity, negative = toxicity, actives largely listed as cytotoxic; 360,000 compounds, 2% hits;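 note: 0% = DMSO wells and -100% = cell-free medium wells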
#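 Knockdown cells (IDH1KD HT-1080) received compounds 2 h after plating at 750 cells/well and were kept 48 h at 37 °C in 5% FBS RPMI. A CellTiter-Glo luminescence read gave % activity for curve fitting.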
# KB-3-1 cytotox – KB-3-1 parental cell cytotoxicity; KB-3-1 viability, CellTiter-Glo ATP luminescence, 72 h; Potency, µM (highest dose often 46.1 µM), actives largely listed as cytotoxic; 400,000 compounds, 1.4% hits; note: % is set by controls: 0 for no effect and ±100 for the full control effect; nearly all actives have a fitted effect of over 60% in size
#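 Cytotoxicity measured as CellTiter-Glo luminescence after 72 h at 37 C. Compound titrations were pinned onto drug-naive KB-3-1 parental adenocarcinoma cells grown in DMEM with 10% FBS, and normalized data fitted to concentration-response curves.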
# HT1080NT lethal – kills 2HG-producing HT-1080-NT fibrosarcoma cells; HT-1080-NT fibrosarcoma viability, CellTiter-Glo ATP luminescence, 48 h; Potency, µM (top dose mostly 46.1 µM), without a hit: top-dose activity, negative = less viability, actives largely listed as cytotoxic; 360,000 compounds, 1.6% hits; AID 686970;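 note: NT is the 2HG producing partner of a matched IDH1 knockdown line; 0% = DMSO-treated cells and -100% = media-only wells without cells; nearly all actives have a fitted effect of over 55% in size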
#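 750 cells/well, RPMI + 5% FBS; 2 h settle, compound pin-transfer, 48 h at 37 degrees C. CellTiter-Glo 10 min RT, luminescence. Normalized to DMSO and media-only wells.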
# The depositor's hits bear a star; i = inactive; u = inconclusive; x = not tested or not shown; ! = not confirmed by another sample. Shown are actives, neighbours in structure and some others; about 6.2% of the full set was active somewhere. Calls come from the whole dose curve; as a rule, active = well fitted curve in the direction sought with a large enough effect; inconclusive = small, poorly fitted or top-dose-only effect, or another doubt; inactive = no such curve, though single readings can be large; an effect the other way counts as inactive or inconclusive. Potency is the fitted concentration of half-maximal effect.
SMILES,ATXN2 expr inh,KB-V1 MDR tox,S2 tox,HT1080 IDH1KD tx,KB-3-1 cytotox,HT1080NT lethal
Cc1ccc2c(c1)c1c3n2CC(=C2C(=O)OC(C)(C)OC2=O)NC3CCC1 (centres undefined),-9%,21µM*,i,-26%,i,u
CC(C)c1ccc(OCC(=O)N(c2ccccn2)C2CCCCC2)cc1,-12%,i,i,-4%,i,-4%
CC(NC(=O)c1cccc(OC2CCN(C(=O)C3CC3)CC2)c1)c1ccc(F)cc1 (centres undefined),11%,x,i,-1%,x,1%
Cc1cc(C)c2c(c1)/C(=N/Nc1ccc(S(N)(=O)=O)cc1[N+](=O)[O-])CCC2,x,u,i,-5%,i,-8%
O=C(Nc1sc2c(c1CN1CCOCC1)CCC2)c1ccc(F)cc1,10%,2.1µM*,i,8%,i,8%
CC(=O)Nc1ccc(-c2cn3cc(C)ccc3n2)cc1,-13%,16µM*,i,7%,i,1%
Cc1ccc(C(=O)N2CCN(S(=O)(=O)c3ccc(C(C)C)cc3)CC2)s1,5%,u,i,5%,i,5%
O=C(Nc1ccc(Cl)cn1)c1ccc([N+](=O)[O-])o1,u,u,i,21µM*,i,23µM*
CN1CCN(C(=O)c2ccc3c(c2)N(Cc2ccc(C(F)(F)F)cc2)C(=O)c2ccccc2S3)CC1,-5%,i,i,x,u,x
COC(=O)N/N=C/c1ccc(OS(=O)(=O)c2ccc(C)cc2)c(OC)c1,7%,i,i,-2%,i,1%
N#C/C(=C\c1ccccc1[N+](=O)[O-])C(=O)NCc1ccccc1,4%,i,i,-16%,i,-22%
C[C@@H]1CN([C@@H](C)CO)C(=O)CCCn2nncc2CO[C@H]1CN(C)Cc1ccncc1,-4%,i,i,11%,i,8%
COC(=O)c1cnc(Oc2ccc(NC(=O)NC(=O)c3c(OC)cccc3OC)cc2)cc1C(F)(F)F,38%,2.3µM*,i,1.3µM*,u,u
CN(C)c1ccc(/C=C/c2nc3ccccc3s2)cc1,u,13µM*!,x,u,16µM*!,u
COc1ccc(N(CC(=O)NCc2ccccc2Cl)S(=O)(=O)c2c(C)nn(C)c2C)cc1,-9%,i,i,x,i,x
COc1cc(CNc2ccc(N3CCCC3)cc2)cc(Cl)c1OC,u,u,i,u,12µM*,16µM*
CCCOc1ccc(C(=O)Nc2ccc(NC(=O)c3ccccc3)c(C)c2)cc1,13%,i,i,x,i,x
O=C(Nc1ccccc1C(F)(F)F)N1CC=C(c2c[nH]c3ccccc23)CC1,x,i,x,x,i,x
O=S(=O)(Nc1ccc(O)c2ccccc12)c1cccs1,u,u,u,21µM*,u,26µM*
CC1CCCC(NC(=S)NC(=O)c2ccccc2Br)C1C (centres undefined),10%,16µM*,i,4%,26µM*,0%
CC(=O)c1cccc(NC(=O)c2nc3ccccc3n(C)c2=O)c1,12%,u,i,x,u,x
CN(c1ccccc1)S(=O)(=O)c1ccc(NC(=O)c2cc(=O)c3ccccc3o2)cc1,0%,i,i,x,i,x
CN(Cc1ccc(Cl)c(Cl)c1)C(c1cc2ccccc2o1)c1nnnn1C(C)(C)C (centres undefined),1%,15µM*,u,u,u,-18%
CCCCc1ccc(-n2nc3ccc(NC(=O)c4cc5ccccc5o4)cc3n2)cc1,u,i,22µM*,x,i,x
CSc1ccc(S(=O)(=O)Nc2ccc3c(c2)NC(=O)CC3)cc1,-34%,i,i,16µM*,i,-28%
SMILES,ATXN2 expr inh,KB-V1 MDR tox,S2 tox,HT1080 IDH1KD tx,KB-3-1 cytotox,HT1080NT lethal
Cn1cc(CN2CCCC(C(=O)c3ccc(-c4ccccc4)c(F)c3)C2)cn1 (centres undefined),x,u,i,16µM*,i,23µM*
O=C1[C@H]2CCCC[C@H]2C(=O)N1CCCCN1CCN(c2nsc3ccccc23)CC1,u,i,u,u,u,23µM*
O=C(O)c1ccccc1C(=O)Nc1ccccc1,3%,i,i,1%,i,10%
CCC(c1nnnn1-c1c(C)cccc1C)N1CCN(c2ccc(C(F)(F)F)cc2[N+](=O)[O-])CC1 (centres undefined),0%,i,i,-10%,i,29µM*
CN1CCCN(C(=O)c2cccc(Cl)c2)CC1,8%,i,i,2%,i,-2%
COCCn1c(SCC(=O)Nc2sc(C)c(C)c2C#N)nnc1-c1ccc(OC)cc1,-6%,9.2µM*,i,18%,i,6%
O=C(NNc1ccc([N+](=O)[O-])cc1)c1ccco1,3%,i,i,-9%,i,-1%
CCCCCCCC(=O)N/N=C(\C)c1ccc(O)cc1O,0%,i,u,u,u,u
CCOC(=O)c1ccc(Nc2nc(C)cc(C)n2)cc1,15%,i,i,-3%,i,16%
CC(C)Cc1nc2cc(NS(=O)(=O)N(C)C)cc(C(=O)N3CCN(c4ccccc4)CC3)c2n1C,x,x,i,x,x,x
CN(C)c1ccc(C(CNS(=O)(=O)c2ccc3ccccc3c2)c2c[nH]c3ccccc23)cc1 (centres undefined),22%,15µM*,i,0%,i,-2%
O=C(c1cc(-c2ccccc2)on1)N(Cc1cccnc1)C(c1ccccn1)c1nc2ccccc2[nH]1 (centres undefined),u,u,u,u,i,-28%
Cc1c(NC(=O)COC(=O)C(c2ccc(Cl)cc2)C(C)C)c(=O)n(-c2ccccc2)n1C (centres undefined),-4%,8.2µM*,i,2%,u,2%
COc1ccc(Cc2nnc(NC(=O)c3ccc(OC(C)=O)cc3)s2)cc1OC,-18%,i,i,-8%,i,0%
COc1ccc(C(=O)Nc2c(C)ccc3nsnc23)cc1[N+](=O)[O-],0%,15µM*,i,21%,i,3%
O=C(N/N=C/c1ccc[nH]1)c1cc(-c2cccs2)nc2ccccc12,-8%,u,i,u,u,u
